Values joined by “and” are separate entries in the source; they are usually repeats but may differ in a detail not shown here. Equal entries are not always repeated. Records with an inconclusive call do not appear. Active and inactive are the calls of the source. Unless noted, calls follow the shape of the dose curve; as a rule, active = well fitted curve in the direction sought with a large enough effect; inconclusive = small, poorly fitted or top-dose-only effect, or another doubt; inactive = no such curve, though single readings can be large; an effect the other way counts as inactive or inconclusive.
Experiments:
[1] = Cell Viability - BJ (AID 421; calls by dose curve;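 also: potency is read from the fitted curve at half-maximal effect; cells exposed to compound for 40 hours at 37 °C before readout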); settings: BJ fibroblast viability, qHTS
Outline: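 Luminescent ATP signal (CellTiter-Glo, 20 min at room temperature) served as the read-out of viable BJ cells after 40 hours of compound treatment. Responses were scaled between DMSO and 100 uM tamoxifen, and AC50 values were obtained by Hill modeling.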

[2] = Cell Viability - Jurkat (AID 426;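 active = dose-dependent loss of cell ATP signal giving a full or clear fitted curve, ranked by lower potency value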;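 also: potency is read from the fitted curve at half-maximal effect; cells exposed to compound for 40 hours at 37 °C before ATP read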); settings: qHTS
Outline: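 Cells of the human T-cell leukemia line Jurkat (E6-1) are seeded at 5000 per well, treated with compound across a concentration range for 40 hours at 37 °C, then lysed with CellTiter-Glo; luminescence reports ATP.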

[3] = Cell Viability - Hek293 (AID 427;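 active = compounds whose dose-response curve shows a full or clear partial loss of cell viability, called from curve shape rather than a numeric limit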;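 also: potency is read from the fitted curve at half-maximal effect; cells exposed to compound for 40 hours at 37 °C before reading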); settings: qHTS
Outline: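 Luminescent ATP read-out (CellTiter-Glo, 20 min RT) after 40 hr compound exposure at 37 °C in complete medium. Signal normalized to DMSO (basal) and 100 uM tamoxifen (100% inhibition); concentration-response fitted with the standard Hill equation to give AC50.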

[4] = Cell Viability - HepG2 (AID 433; calls by dose curve;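 also: potency is read from the fitted curve at half-maximal effect; potency for ATP loss meaning cytotoxicity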); settings: qHTS
Outline: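 HepG2 hepatocellular carcinoma cells (1500/well) were treated with compounds for 40 h at 37 °C in complete medium; intracellular ATP was read by CellTiter-Glo luminescence. Data were normalized to DMSO and 100 uM tamoxifen, and AC50 came from Hill fits.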

[5] = Cell Viability - SK-N-SH (AID 435; calls by dose curve;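 also: potency is read from the fitted curve at half-maximal effect; compound exposure lasted 40 h at 37 °C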); settings: SK-N-SH neuroblastoma cell viability qHTS
Outline: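 SK-N-SH human neuroblastoma cells (1500/well) were exposed to compounds in complete medium for 40 h at 37 °C, and intracellular ATP was then measured by CellTiter-Glo luminescence. AC50 was taken from Hill fits, normalized to DMSO and 100 uM tamoxifen.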

[6] = Cell Viability - Renal Proximal Tubule (AID 545); settings: renal proximal tubule cells viability; series mostly up to 91.7 µM;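 also: 0% = DMSO only and -100% = 100 µM tamoxifen; nearly all actives have a fitted effect of over 40% in size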
Outline: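 Primary rat renal proximal tubule cells (1000/well) were treated with compounds for 40 hr at 37 °C in complete medium. Intracellular ATP was measured by CellTiter-Glo luminescence, and AC50 values came from Hill-equation fits of concentration-response data.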

[7] = Cellular Toxicity (caspase-3) HUV-EC-C (AID 656); settings: HUV-EC-C cells, caspase-3 activation (apoptosis), vehicle = 0, 100 µM tamoxifen = 100%; series mostly up to 92.2 µM;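 also: 0% = DMSO basal and 100% = 100 µM tamoxifen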
Outline: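 HUV-EC-C endothelial cells, 1000/well, were pre-incubated 5 hr at 37°C, then exposed to compounds for 16 hr at 37°C. Caspase-Glo 3/7 luminescence was read after 20 min at room temperature. AC50 came from Hill fits, normalized to DMSO and 100 uM tamoxifen.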

[8] = Cellular Toxicity (caspase-3) SHSY5Y (AID 657); settings: SH-SY5Y caspase-3 activation, DMSO zero, 10 µM staurosporine = 100%; series mostly up to 91.7 µM
Outline: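 SH-SY5Y human neuroblastoma cells (1500/well) were treated with compounds for 16 h at 37 °C, then Caspase-Glo 3/7 luminescence was read after 1 h at room temperature. Data normalized to DMSO and 10 uM staurosporine; AC50 from Hill fits.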

[9] = Cellular Toxicity (caspase-3) MRC-5 (AID 659); settings: MRC-5 cells, luminescence, normalized: DMSO 0%, 10 µM staurosporine 100%; series mostly up to 91.7 µM
Outline: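 MRC-5 fibroblasts, 1500/well; 16 h cpd, 37 °C; Caspase-Glo 3/7, 1 h RT; lumi read. Norm: DMSO = 0%, 10 uM staurosporine = 100%. Hill-fit AC50 from qHTS conc-response.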

[10] = MultiTox-Fluor Cytotoxicity Assay - LYMP1-002 - Live Cells (AID 955); settings: LYMP1-002 lymphoblastoid live-cell protease fluorescence viability; series mostly up to 46.1 µM; also: % is scaled to controls: 0 for no effect and ±100 for the full control effect
Outline: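 Cells were seeded at 2500 per well and incubated 5 hr. Compounds were then added for 16 hr at 37 C, followed by MultiTox-Fluor reagent for 60 min at room temperature and fluorescence reading of viable-cell protease signal.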

[11] = Cell Viability - LYMP1-003 - Assay at 24 hr (AID 963); settings: LYMP1-003 lymphoblastoid cell viability; series mostly up to 92.2 µM;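 also: plate controls were DMSO only for no effect and tetraoctylammonium bromide positive control for full effect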
Outline: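 Cytotoxicity is scored as a concentration-dependent fall in ATP-linked luciferase signal in human lymphoblastoid LYMP1-003 cells treated 24 hr at 37 C in complete culture medium.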

[12] = Cell Viability - LYMP2-009 (AID 968); settings: LYMP2-009 lymphoblastoid cell viability; series mostly up to 92.2 µM;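 also: 0% = DMSO alone and the full-kill end = tetraoctylammonium bromide at 92 µM; nearly all actives have a fitted effect of over 55% in size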
[13] = Cell Viability - LYMP2-017 (AID 972); settings: LYMP2-017 lymphoblastoid cell viability; series mostly up to 92.2 µM; also: % is scaled to controls: 0 for no effect and ±100 for the full control effect; nearly all actives have a fitted effect of over 55% in size
Outline: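 Cytotoxicity is scored as a concentration-dependent drop in cellular ATP in a human lymphoblastoid line after 24 hr treatment at 37 C. Values are AC50s from Hill-equation modelling.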

[14] = Cell Viability - LYMP2-025 (AID 976); settings: LYMP2-025 lymphoblastoid cell viability; series mostly up to 92.2 µM;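 also: plate controls were DMSO only for no effect and tetraoctylammonium bromide control for full effect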
Outline: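 Acute cytotoxicity is scored as a concentration-dependent fall in intracellular ATP, measured by luciferase luminescence, in human lymphoblastoid LYMP2-025 cells exposed to compound for 24 hours at 37 C. AC50 values come from standard Hill fits.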

[15] = Cell Viability - LYMP2-016 (AID 984); settings: LYMP2-016 lymphoblastoid cell viability, qHTS; series mostly up to 92.2 µM; also: % is scaled to controls: 0 for no effect and ±100 for the full control effect; nearly all actives have a fitted effect of over 55% in size
Outline: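 Human lymphoblastoid cells (LYMP2-016), 2500/well in complete medium, preincubated 5 hr at 37 C, then compound-treated 24 hr at 37 C. Intracellular ATP read by CellTiter-Glo luminescence after 30 min at room temperature; AC50 from Hill-equation concentration-response fits.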

[16] = Cell Viability - LYMP2-024 (AID 988); settings: LYMP2-024 lymphoblastoid cell viability; series mostly up to 92.2 µM;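 also: plate controls were DMSO only for no effect and 92 µM tetraoctylammonium bromide for full effect; nearly all actives have a fitted effect of over 60% in size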
Outline: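 qHTS cytotoxicity, human lymphoblastoid line, complete medium; 24 h cpd treatment, 37 C; CellTiter-Glo ATP luminescence readout; tetraoctylammonium bromide positive control; AC50 via Hill fit.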

[17] = qHTS Assay for Identification of Small Molecule Inducers of Hypoxia Response (AID 2120; active = well fitted curve in the direction sought with a large enough effect in the signal ratio, with a control signal flat, not every such curve was filed as active; the % refers to the signal ratio; also: 0% is about no effect); settings: hypoxia response reporter cells, beta-lactamase ratio readout; series mostly up to 104 µM
Outline: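 Cell-based qHTS for reporter induction: hypoxia response element controlled beta-lactamase in ME-180 cells. Compounds incubated 17 h at 37 degrees C; activity from blue/green (460/530 nm) ratio, inducers ranked by AC50.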

[18] = qHTS assay for small molecule agonists of retinoid X receptor alpha signaling (AID 588544); settings: HEK293T RXRa-UAS-bla, beta-lactamase reporter, 18 h; 530 nm emission
[19] = biological target: Peroxisome proliferator-activated receptor alpha (Homo sapiens) (UniProt Q07869); assay: qHTS assay for small molecule agonists of the peroxisome proliferator-activated receptor alpha (PPARalpha) signaling pathway (AID 651778); settings: PathHunter PPARalpha complementation, chemiluminescence, 6 h; stronger effect = higher value; also: % of control where 0% means no effect
Outline: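 Enzyme-fragment complementation assay in which ligand-bound PPARalpha translocates and forms an active enzyme that generates chemiluminescence. Cells were plated overnight, exposed to compound for 6 hr at 37 C, and then given detection reagent for 60 min at room temperature.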

[20] = qHTS assay for small molecule agonists of the antioxidant response element (ARE) signaling pathway measured by Nrf2-dependant transcriptional activity - cell viability counter screen (AID 720653; active = well fitted curve in the direction sought with a large enough effect in the repeat runs; an effect the other way counts as inactive or inconclusive; also: % is scaled to controls: 0 for no effect and ±100 for the full control effect); settings: ARE-bla HepG2 viability, CellTiter-Glo ATP luminescence, 16 h; stronger effect = lower value
Outline: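 ARE-bla HepG2 cells treated with compounds for 16 h at 37C; this counter screen measures viability as intracellular ATP by CellTiter-Glo luminescence after 30 min at room temperature.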

Chain of Peroxisome proliferator-activated receptor alpha (Homo sapiens) (Q07869 whole entry, looked up, the tested form may be a part): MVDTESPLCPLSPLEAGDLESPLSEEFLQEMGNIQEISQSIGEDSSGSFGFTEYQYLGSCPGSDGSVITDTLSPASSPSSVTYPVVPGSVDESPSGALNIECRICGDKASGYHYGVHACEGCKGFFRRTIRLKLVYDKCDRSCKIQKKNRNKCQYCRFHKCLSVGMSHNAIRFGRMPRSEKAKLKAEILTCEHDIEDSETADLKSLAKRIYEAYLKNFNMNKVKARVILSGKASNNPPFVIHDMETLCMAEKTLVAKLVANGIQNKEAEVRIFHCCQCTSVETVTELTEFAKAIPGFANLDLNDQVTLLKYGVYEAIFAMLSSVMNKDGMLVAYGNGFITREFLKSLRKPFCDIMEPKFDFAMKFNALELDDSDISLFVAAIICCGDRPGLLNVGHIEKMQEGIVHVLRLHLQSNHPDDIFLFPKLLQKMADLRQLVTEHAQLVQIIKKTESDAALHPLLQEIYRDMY

Cc1cc(Cl)ccc1O
inactive: Potency [1] > 92 µM | Potency [2] > 92 µM | Potency [3] > 92 µM | Potency [4] > 92 µM | Potency [5] > 92 µM | outcome [6] | outcome [7] | outcome [8] | outcome [9] | outcome [10] | outcome [11] | Potency [12] | Potency [13] | Potency [14] | Potency [15] | Potency [16] | Potency [17] | max response [19] -3.66% | max response [20] 10.4%
-4.59%: max response [18]

CCOS(C)(=O)=O
inactive: Potency [1] > 92 µM | Potency [2] > 92 µM | Potency [3] > 92 µM | Potency [4] > 92 µM | Potency [5] > 92 µM | outcome [6] | outcome [7] | outcome [8] | outcome [9] | outcome [10] | outcome [11] | Potency [12] | Potency [13] | Potency [15] | Potency [16] | Potency [17] | max response [19] 0.417% | max response [20] -5.61%
-9.22%: max response [18]

ClC=CCl
-1.25%: max response [18]
inactive: Potency [1] > 92 µM | Potency [2] > 92 µM | Potency [3] > 92 µM | Potency [4] > 92 µM | Potency [5] > 92 µM | outcome [6] | outcome [7] | outcome [8] | outcome [9] | outcome [10] | outcome [11] | Potency [12] | Potency [13] | Potency [14] | Potency [15] | Potency [16] | Potency [17] | max response [19] -2.13% | max response [20] -14.4%

BrC(Br)Br
inactive: Potency [1] > 92 µM | Potency [2] > 92 µM | Potency [3] > 92 µM | Potency [4] > 92 µM | Potency [5] > 92 µM | outcome [6] | outcome [7] | outcome [8] | outcome [9] | outcome [10] | outcome [11] | Potency [12] | Potency [13] | Potency [14] | Potency [15] | Potency [16] | Potency [17] | max response [19] -7% | max response [20] -14.5%
0.74%: max response [18]

Oc1cc(Cl)cc(Cl)c1
-13.2%: max response [18]
inactive: Potency [1] > 92 µM | Potency [2] > 92 µM | Potency [3] > 92 µM | Potency [4] > 92 µM | Potency [5] > 92 µM | outcome [6] | outcome [7] | outcome [8] | outcome [9] | outcome [10] | outcome [11] | Potency [12] | Potency [13] | Potency [14] | Potency [15] | Potency [16] | Potency [17] | max response [19] 5.88% | max response [20] -11.3%

Nc1c(Cl)cc([N+](=O)[O-])cc1Cl
inactive: Potency [1] > 92 µM | Potency [2] > 92 µM | Potency [3] > 92 µM | Potency [4] > 92 µM | Potency [5] > 92 µM | outcome [6] | outcome [7] | outcome [8] | outcome [9] | outcome [10] | outcome [11] | Potency [12] | Potency [13] | Potency [14] | Potency [15] | Potency [16] | Potency [17] | max response [19] -4.31% and -1.23% | max response [20] 8.8% and -9.21%
-1.27% and -9.53%: max response [18]

C=CCBr
-11.7%: max response [18]
inactive: Potency [1] > 92 µM | Potency [2] > 92 µM | Potency [3] > 92 µM | Potency [4] > 92 µM | Potency [5] > 92 µM | outcome [6] | outcome [7] | outcome [8] | outcome [9] | outcome [10] | outcome [11] | Potency [12] | Potency [13] | Potency [14] | Potency [15] | Potency [16] | Potency [17] | max response [19] -4.55% | max response [20] -1.79%

O=C(O)C(Cl)(Cl)Br
-15.6%: max response [18]
inactive: Potency [1] > 92 µM | Potency [2] > 92 µM | Potency [3] > 92 µM | Potency [4] > 92 µM | Potency [5] > 92 µM | outcome [6] | outcome [7] | outcome [8] | outcome [9] | outcome [10] | outcome [11] | Potency [12] | Potency [13] | Potency [14] | Potency [15] | Potency [16] | Potency [17] | max response [19] -5.37% | max response [20] -4.89%

Source: PubChem BioAssay (NCATS)
